Data taken from PubChem BioAssay AID540277 (National Center for Advancing Translational Sciences (NCATS), 2011).
The campaign covered roughly 320,000 compounds. About 55 (0.02%) were called active. Not shown: some 3% with an inconclusive outcome. No stated cut-off is given here; in the data, active means potentiation above about 80%; inconclusive means between about 30% and that limit; inactive means weaker than that. The full list was thinned out, with actives kept by preference.

molecular target: Transient receptor potential cation channel subfamily V member 1 (Homo sapiens) (UniProt Q8NER1); test: HTS Assay for Compounds that Act as Potentiators of the Vanilloid Receptor 1; details: TRPV1-expressing cells, Fluo-8 calcium influx, capsaicin EC20 potentiation; at 8.33 µM; stronger effect = higher value; further: 0% is about no effect
Description: The transient receptor potential ion channel, family V, number 1, (TRPV1) is one of the most important molecular transducers of painful stimuli and a potential target for analgesic drug development. Although recent clinical trials with orthosteric antagonists have not produced a successful drug because of a hyperthermia side effect and their tendency to block thermal noxious pain, this ion channel is undeniably well placed in the pain pathway, and the idea of blocking pain signals before they enter the CNS is an excellent concept and of proven efficacy when TRPV1 agonists are used. We propose a new approach involving allosteric modulation to impose an activity-dependent constraint within the context of inflammation and tissue damage that would alter the responsiveness of the channel in a way that an orthosteric vanilloid antagonist cannot achieve. We believe that the allosteric modulator approach has not been explored for this target. The main goal of this proposal is to identify additional, new, potent allosteric modulators of TRPV1 that can be used to investigate TRPV1 function. Our recent report provides evidence of proof of concept, but the compounds are just at the edge of utility in terms of potency. […] The question of whether they can be used as analgesic agents is complex, but if suitable compounds are identified then testing for analgesic properties will be conducted. NIH Chemical Genomics Center [NCGC] NIH Molecular Libraries Probe Centers Network [MLPCN] MLPCN Grant: MH089480-1A1 Assay Submitter (PI): Michael Iadarola, National Institute of Dental and Cranofacial Research
Upon TRPV1 activation in TRPV1 cells, the channel opens and extracellular cations flow through the channel into the cytosol. A calcium binding dye (Fluo-8) becomes fluorescent when bound to calcium. This dye is pre-loaded into cells and is used as a marker for calcium influx. The amount of accumulated calcium is precisely quantified using the FDSS kinetic reader and the calcium dye. For the HTS assay, freshly prepared cells are plated at a density of 2000/well in 3 ul medium in 1536-well plates and cultured overnight at 35.5C. Cells will be loaded with 1 ul of the homogeneous calcium dye (ABD Bioquest) at room temperature for 40 to 90 minutes. Plates will be loaded into the FDSS kinetic reader and a 1 sec / cycle for 10 second baseline signal will be measured. Compound library will then be added with a pintool at 23 nl and measured kinetically for 3 minutes. This portion of the read is considered the agonist portion of the screen. Following the 3 minutes of incubation, an on board pipettor will deliver 1 ul of capsaicin for a final concentration equal to the EC20. Signal will be measured kinetically for an additional 2 minutes. This portion of the read is considered the allosteric enhancer portion of the screen. The FDSS reader has a standard filter set capable of measuring calcium bound Fluo-8 (ex=480 and em=520 nm).

Sequence of Transient receptor potential cation channel subfamily V member 1 (Homo sapiens) (Q8NER1 whole entry, looked up): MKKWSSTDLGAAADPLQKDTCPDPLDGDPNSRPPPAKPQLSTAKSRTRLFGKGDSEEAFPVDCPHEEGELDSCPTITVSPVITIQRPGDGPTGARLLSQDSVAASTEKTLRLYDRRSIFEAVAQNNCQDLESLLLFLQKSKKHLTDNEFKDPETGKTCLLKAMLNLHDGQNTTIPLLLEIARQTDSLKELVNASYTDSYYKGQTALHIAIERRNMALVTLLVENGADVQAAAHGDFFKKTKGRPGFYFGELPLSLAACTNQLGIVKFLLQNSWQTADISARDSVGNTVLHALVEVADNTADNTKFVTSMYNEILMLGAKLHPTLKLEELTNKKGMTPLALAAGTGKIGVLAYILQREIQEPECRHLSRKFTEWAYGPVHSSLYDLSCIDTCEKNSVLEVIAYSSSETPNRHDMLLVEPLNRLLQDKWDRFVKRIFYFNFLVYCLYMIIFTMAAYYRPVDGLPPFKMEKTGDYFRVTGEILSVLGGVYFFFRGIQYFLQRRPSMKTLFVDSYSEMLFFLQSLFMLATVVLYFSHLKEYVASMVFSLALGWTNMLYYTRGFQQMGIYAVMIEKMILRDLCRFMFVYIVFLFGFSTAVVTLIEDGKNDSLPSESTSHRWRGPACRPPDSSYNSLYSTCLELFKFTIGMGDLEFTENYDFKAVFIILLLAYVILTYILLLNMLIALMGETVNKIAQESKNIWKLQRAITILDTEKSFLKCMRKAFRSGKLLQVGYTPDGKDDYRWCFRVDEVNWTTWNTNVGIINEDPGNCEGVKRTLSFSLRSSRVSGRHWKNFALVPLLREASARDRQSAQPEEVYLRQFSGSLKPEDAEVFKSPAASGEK

SMILES | potentiation
O=S(=O)(c1ccc(SCc2ccccc2)nc1)N1CCCCCC1 | -6.24% (inactive)
Cc1ccsc1C(=O)NCCc1ccco1 | -5.45% (inactive)
O=C(NCC1CCCO1)c1cc2c(s1)CCCC2 (configuration not stated) | -3.61% (inactive)
CC(=O)N1CCN(S(=O)(=O)c2cccc(C(=O)NC3CCC(C)CC3)c2)CC1 (configuration not stated) | 0.313% (inactive)
CCOc1cc(/C=C(/C#N)c2ccc(Cl)cc2)cc(Cl)c1OCC(=O)O | 12.2% (inactive)
CCCn1c(N)c(N(CCOC)C(=O)C2CCCC2)c(=O)[nH]c1=O | 1.87% (inactive)
COCC(C)NC(=O)COc1nncc2ccccc12 (configuration not stated) | 80.9% (active)
O=C(Nc1ccccc1F)c1ccc(S(=O)(=O)N2CCCCCC2)cc1 | -21.7% (inactive)
O=C(CN1CCN(S(=O)(=O)c2ccc(Cl)s2)CC1)N1CCCCC1 | -6.4% (inactive)
O=S(=O)(c1cccs1)N1CCN(CCOc2ccccc2)CC1 | -11.9% (inactive)
CC(=O)N(CC1CCCO1)C1(C(=O)NC2CCCC2)CCCCC1 (configuration not stated) | -6.84% (inactive)
Cc1ccc(NC(=S)N(CCCN2CCC(C)CC2)Cc2ccco2)cc1 | 8.22% (inactive)
CC1CC(=O)Nc2ccccc2N1C(=O)COc1ccc2cc(Br)ccc2c1 (configuration not stated) | -0.32% (inactive)
O=C(Nc1ccccc1N1CCOCC1)c1ccncc1 | 17.2% (inactive)
NC(=O)C1CCN(C(=O)c2ccc(F)c(S(=O)(=O)N3CCOCC3)c2)CC1 | -7.69% (inactive)
Cc1ccc2ccc3c(c2n1)NS(=O)(=O)c1ccccc1-3 | 18.5% (inactive)
CCN(CC(=O)Nc1c(F)cccc1F)C(=O)c1ccc(-c2ccc(C(C)=O)cc2)o1 | -3.51% (inactive)
CC1(C)O[C@@H]2[C@H](O1)[C@@H](COS(=O)(=O)O)O[C@H]2n1cnc2c(=O)[nH]cnc21 | 8.79% (inactive)
CC(=O)Nc1ccc(Nc2cc(C)nc(Nc3ccc(NC(C)=O)cc3)n2)cc1 | 13.9% (inactive)
CCN(CC(=O)Nc1ccc(OC)cc1)C(=O)c1ccc(Cl)c(S(=O)(=O)N2CCCC2)c1 | 0.452% (inactive)
CCOCc1c(C(=O)N2CCN(Cc3ccc(Br)s3)CC2)oc2ccccc12 | -19.8% (inactive)
O=C(c1ccc(=O)[nH]c1)N(Cc1ccco1)C1(C(=O)NC2CCCCC2)CCCCC1 | 6.34% (inactive)
CC(C)Oc1ccc(C(=O)NCC(=O)Nc2ccc3c(c2)CCC3)cc1 | -17.6% (inactive)

SMILES | potentiation
O=C(COC(=O)c1ccccc1Cl)NC1CCCCCCC1 | -4.06% (inactive)
Cc1ccc(/C=C/C(=O)OCC(=O)Nc2cccnc2Cl)cc1 | -11.8% (inactive)
CSCCC(NC(=O)c1ccccc1)C(=O)N1CCN(Cc2ccc(Cl)cc2)CC1 (configuration not stated) | 10.6% (inactive)
NS(=O)(=O)c1ccc(CNC(=O)c2cccc(S(=O)(=O)N3CCc4ccccc43)c2)cc1 | 23.8% (inactive)
CC1CCc2sc(C(=O)NCC(c3ccco3)N3CCCCC3)cc2C1 (configuration not stated) | -4.62% (inactive)
O=S(=O)(NCc1ccccc1Br)c1ccccc1Br | 5.51% (inactive)
COc1ccc(C(C)(C)C)cc1NC(=O)CCN1C(=O)C2CCCCC2C1=O (configuration not stated) | -20% (inactive)
Cc1noc(C)c1COc1ccc(C(=O)NCCOc2ccccc2)cc1 | -13.4% (inactive)
Cc1ccc(NC(=S)N(CCN2CCCCC2)Cc2ccco2)cc1C | 2.55% (inactive)
CCN(CC)CCN1C(=O)C(=O)/C(=C(/O)c2cnn(-c3ccccc3)c2C)C1c1cccs1 (configuration not stated) | -0.404% (inactive)
N#Cc1ccc(C(=O)OCC(=O)NC(=O)NC2CCCCC2)cc1 | 22.1% (inactive)
CN(C(=O)CSc1nnc(-c2ccc(C(C)(C)C)cc2)n1C)C1CCS(=O)(=O)C1 (configuration not stated) | -2.39% (inactive)
O=C(CSc1nnc(Nc2ccccc2F)s1)NC1CCCC1 | -7.27% (inactive)
COc1ccccc1NC(=O)COC(=O)COc1ccccc1F | 3.99% (inactive)
O=C(Nc1ccc2c(c1)OCO2)C1CC1(Cl)Cl (configuration not stated) | -2.21% (inactive)
CCCCN1C(=O)C(=O)N(CC(=O)Nc2cccc(C(C)=O)c2)C1=O | 6.11% (inactive)
CC(C)(C)C(=O)CSc1ccc(S(=O)(=O)N2CCCC2)cn1 | 5.19% (inactive)
CN(CCOc1ccccc1)C(=O)c1cc(-c2ccco2)nc2ccccc12 | 1.05% (inactive)
O=C(OCC(=O)N1CCc2ccccc21)C1CCCN1S(=O)(=O)c1ccc(Cl)cc1 (configuration not stated) | -3.33% (inactive)
Cc1ccc(C(=O)NNC(=O)c2ccc3c(c2)OCCO3)cc1 | 9.22% (inactive)
Cc1cc(C)cc(-c2nnc(SCC(=O)NC3CC3)o2)c1 | -9.15% (inactive)
COc1ccc(S(=O)(=O)N2CCN(c3ccc(F)cc3)CC2)cc1-c1noc(C)n1 | -6.85% (inactive)
CCN(CC(=O)Nc1c(F)cccc1F)C(=O)c1cnc(C)cn1 | -6.22% (inactive)

SMILES | potentiation
COc1ccccc1C(=O)Nc1ccc(OCC(=O)N2CCCCC2)cc1 | -9.6% (inactive)
COc1cc(C#Cc2ccc3cc(CCCO)oc(=O)c3c2)cc(OC)c1 | 2.73% (inactive)
CC(Sc1nnc(C2CC2)n1C1CC1)C(=O)Nc1ccc(C(N)=O)cc1 (configuration not stated) | -2.73% (inactive)
Cc1cc(NC(=O)COc2ccccc2C#N)no1 | 13.6% (inactive)
CCc1sc(C(=O)N2CCN(CC(=O)Nc3cccc(F)c3)CC2)cc1C | -11.7% (inactive)
Oc1ccc(Cl)cc1C1C=C(c2ccc3c(c2)OCO3)NC(c2ccc(F)c(Br)c2)N1 (configuration not stated) | 3.03% (inactive)
Oc1ccc(Cl)cc1C1C=C(c2ccc3c(c2)OCO3)NC(c2c(F)cccc2Cl)N1 (configuration not stated) | 25.7% (inactive)
COc1ccccc1S(=O)(=O)NCc1ccc(C(=O)N(C)Cc2ccc(F)cc2)cc1 | -20.6% (inactive)
CC1CCCN(C(=O)CN2C(=O)c3ccccc3S2(=O)=O)C1 (configuration not stated) | 7.53% (inactive)
CC(C(=O)Nc1ccc(S(=O)(=O)N2CCCC2)cc1)N(C)Cc1ccc(F)cc1 (configuration not stated) | -18.2% (inactive)
CC1CCCN(C(=O)c2cc(-c3ccco3)nc3ccccc23)C1 (configuration not stated) | 27.4% (inactive)
Cc1ccn2c(=O)nc(SCC(=O)NCc3ccc4c(c3)OCO4)nc2c1 | -6.94% (inactive)
O=C(COC(=O)c1cccc(Cl)c1)NC1CCCCCCC1 | -13.9% (inactive)
O=S(=O)(Nc1cccc2cccnc12)c1cccc2cccnc12 | 16.1% (inactive)
O=C(CN1C(=O)NC2(CCCCC2)C1=O)N1CCN(C(=O)c2cccs2)CC1 | 25.7% (inactive)
CCc1cc(C(=O)Nc2nnc(C3CC3)s2)sc1C | -13.7% (inactive)
c1ccc2cc(CCCc3cc4ccccc4cn3)ncc2c1 | -8.54% (inactive)
O=C(COC(=O)CNC(=O)C1CCCCC1)Nc1cccc(F)c1 | -7.91% (inactive)
Cc1ccc(-n2nc(C)c(C(=O)O)c2-n2cccc2)cc1 | 21.9% (inactive)
O=C(Nc1ccccn1)C1CCN(S(=O)(=O)c2ccccc2)CC1 | -3.8% (inactive)
Cc1ccc(C(=O)CN2C(=O)NC3(CCOc4ccccc43)C2=O)s1 (configuration not stated) | -10.3% (inactive)
COc1ccc(C(=O)N2CCN(c3ccc(C(C)=O)cc3F)CC2)cc1S(=O)(=O)NC1CC1 | -8.79% (inactive)
CC1CN(/C=C/C(=O)C(F)(F)F)CC(C)O1 (configuration not stated) | 11.7% (inactive)

SMILES | potentiation
CC(=O)NCC(=O)N(Cc1ccco1)C1(C(=O)NC2CCCC2)CCCCC1 | 85.2% (active)
COc1ccc(S(=O)(=O)N2CCOCC2)cc1NC(=O)c1ccc(OCC(C)C)c(OC)c1 | -5.7% (inactive)
N#Cc1ccccc1S(=O)(=O)N1CCN(Cc2c(O)ccc3ccccc23)CC1 | 0.42% (inactive)
O=C(CCNC(=O)c1ccc(Cl)cc1)NC1CCCc2ccccc21 (configuration not stated) | 27% (inactive)
CN(Cc1cccs1)C(=O)CN1C(=O)c2ccccc2S1(=O)=O | -1.15% (inactive)
Cc1ccc(C(=O)Nc2ccn(C)n2)cc1 | 6.57% (inactive)
O=C(NCCN1CCOCC1)c1cccc(S(=O)(=O)Nc2ccc(F)cc2)c1 | 6.45% (inactive)
COCCn1c(C)cc(C(=O)CSc2nnc(C3CC3)n2C2CC2)c1C | -2.92% (inactive)
Cc1nc2ccc(NC(=O)C3CCCCC3)cc2s1 | -2.49% (inactive)
O=C(c1cc2ccccc2o1)N1CCN(S(=O)(=O)c2ccc(Cl)s2)CC1 | -15.9% (inactive)
Cc1ccc(NC(=O)C(c2ccccc2)N2CCN(C(=O)c3ccco3)CC2)cc1 (configuration not stated) | 4.79% (inactive)
O=C(N[C@@H](Cc1c[nH]c2ccccc12)C(=O)O)OCC1c2ccccc2-c2ccccc21 | 1.56% (inactive)
O=C(O)c1ccccc1N=N/C(=N/Nc1cc(S(=O)(=O)O)ccc1O)c1ccccc1 | 1.2% (inactive)
COc1ccc(NC(=O)CC2SC(N3CCCCC3)=NC2=O)cc1OC (configuration not stated) | 1.27% (inactive)
CCOC(=O)c1cc(OC(=O)c2ccccc2Cl)n(-c2ccccc2)n1 | 0.753% (inactive)
CCOc1cccc2cc(C(=O)OCC(=O)Nc3c(C)cccc3CC)c(=O)oc12 | -5.16% (inactive)
COc1ccc(-c2cc3ncccc3cn2)cc1 | -0.0866% (inactive)
CC(C)c1ccc(S(=O)(=O)N2CCN(C(C)C(=O)NC3CCCC3)CC2)cc1 (configuration not stated) | -15.2% (inactive)
CCOC(=O)c1sc(=NC(=O)/C=C/c2cccs2)n(C)c1C | -3.16% (inactive)
CC(C)N(C(=O)CN1CCN(S(=O)(=O)c2ccc(Br)s2)CC1)C(C)C | -18.3% (inactive)
CC(C)C(C)NC(=O)COc1ncnc2ccccc12 (configuration not stated) | 5.13% (inactive)
COc1ccc(OC)c(/C=C/C(=O)c2ccc3c(c2)OCO3)c1 | -3.4% (inactive)
COC(=O)c1ccc(-c2c(-c3ccccc3)ncc3cc(OC)c(OC)cc23)cc1 | -0.0919% (inactive)
